Data as given in PubChem BioAssay (NCI).
The panel holds about 79,000 compounds, 15% with a hit somewhere; the sample as a whole holds those more often. Unmarked numbers belong to inactive results. The source made the active and inactive calls. No stated cut-off is given here; in the data, active means growth inhibition above about 70%; inactive means the rest.

Assay: NCI Yeast Anticancer Drug Screen. Data for the rad50EPP+ strain (AID 151);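 further: 0% = growth of vehicle-treated control cultures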
Conditions: S. cerevisiae rad50 mutant strain, stronger effect = higher value
Procedure: Growth inhibition of yeast strains with defined genetic alterations is measured as a screen for potential anti-cancer activity. Selected strains with alterations in DNA damage repair or cell cycle control were exposed to compounds and growth inhibition was measured relative to vehicle treated controls. The strain used in this assay is rad50EPP+

O=C1OC2C(O1)C1(Cl)C(Cl)=C(Cl)C2(Cl)C1(Cl)Cl (stereo not given)
growth inhibition (at 1.2 µM): -1%
growth inhibition (at 3.7 µM): 0%
growth inhibition (at 11.0 µM): 0%
growth inhibition (at 33.0 µM): -3%
growth inhibition (at 100.0 µM): -2%

CCCCCCCCCC[Se]C#N
growth inhibition (at 1.2 µM): 4%
growth inhibition (at 3.7 µM): 6%
growth inhibition (at 11.0 µM): 23%
growth inhibition (at 33.0 µM): 76% (active)
growth inhibition (at 100.0 µM): 97% (active)

CNC(=O)ON(C(C)=O)C(=O)NC
growth inhibition (at 1.2 µM): -19%
growth inhibition (at 3.7 µM): -15%
growth inhibition (at 11.0 µM): -15%
growth inhibition (at 33.0 µM): -6%
growth inhibition (at 100.0 µM): 42%

CS(=O)(=O)OCCN(CCOS(C)(=O)=O)c1ccc(C=O)cc1
growth inhibition (at 1.2 µM): 4%
growth inhibition (at 3.7 µM): 6%
growth inhibition (at 11.0 µM): 9%
growth inhibition (at 33.0 µM): 30%
growth inhibition (at 100.0 µM): 51%

CCCN(CCC)c1c([N+](=O)[O-])cc(S(N)(=O)=O)cc1[N+](=O)[O-]
growth inhibition (at 1.2 µM): -23%
growth inhibition (at 3.7 µM): -33%
growth inhibition (at 11.0 µM): -31%
growth inhibition (at 33.0 µM): -23%
growth inhibition (at 100.0 µM): -22%

O=C(O)C1C2c3ccccc3C(c3ccccc32)C1C(=O)O (stereo not given)
growth inhibition (at 1.2 µM): -4%
growth inhibition (at 3.7 µM): -3%
growth inhibition (at 11.0 µM): 2%
growth inhibition (at 33.0 µM): -3%
growth inhibition (at 100.0 µM): -4%

[N-]=[N+]=C1C(Cl)=C(Cl)C(Cl)=C1Cl
growth inhibition (at 1.2 µM): 1%
growth inhibition (at 3.7 µM): 6%
growth inhibition (at 11.0 µM): 32%
growth inhibition (at 33.0 µM): 83% (active)
growth inhibition (at 100.0 µM): 98% (active)

CCCCCCCCCCCCCCCCP(=O)(O)OCC(N)C(=O)O (stereo not given)
growth inhibition (at 1.2 µM): 0%
growth inhibition (at 3.7 µM): -5%
growth inhibition (at 11.0 µM): 5%
growth inhibition (at 33.0 µM): 20%
growth inhibition (at 100.0 µM): 69%
